Screening results deposited in PubChem BioAssay by National Center for Advancing Translational Sciences (NCATS).
Marburg entry inh: qHTS for inhibitors of binding or entry into cells for Marburg Virus; 1.8% of 300,000 active; Marburg virus pseudotyped entry inhibition, cell reporter; Potency, µM (doses to about 37.8 µM), hits mostly inhibitors; AID 540276, 2011; calls by dose curve; tested in HEK293 cells
Pf growth 96h: Primary qHTS for delayed death inhibitors of the malarial parasite plastid, 96 hour incubation | Potency, µM (doses to about 28.7 µM), actives largely listed as inhibitors | 6.9% of 320,000 active | P. falciparum luciferase reporter growth, 96 h
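Cell-based qHTS: luciferase-tagged P. falciparum in erythrocytes (2% hematocrit, 0.05% parasitemia final) incubated with compounds for 96 hours, 37 C, 5% CO2; luciferase detection reagent then added and luminescence measured.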
CHX counter: Cycloheximide Counterscreen for Small Molecule Inhibitors of Shiga Toxin; max response, %; AID 2314, 2010; cell reporter, cycloheximide protein synthesis inhibition counterscreen; 12% of 300,000 active; in the data active means max response mostly above about 13%, no sharp cut-off; inactive means mostly below about 14%; further: read at 38.3 µM for the half of the compounds with a filed dose
Lassa entry inh: qHTS for Inhibitors of binding or entry into cells for Lassa Virus; AID 540256, 2011; Lassa virus pseudotype entry inhibition, cell reporter; Potency, µM (titrated, usually from 37.9 µM), usual class: inhibitors; 1.2% of 300,000 active; calls by dose curve; tested in HEK293 cells; further: nearly all actives have a fitted effect of over 50% in size
Shiga inhibitor: A qHTS for Small Molecule Inhibitors of Shiga Toxin; 9.2% of 290,000 active; AID 2315, 2010; inhibition, % at 38.7 µM; Vero cells, Shiga toxin protein synthesis inhibition reporter; in the data active means inhibition mostly above about 28%, no sharp cut-off; inactive means mostly below about 43%
Pf growth 48h: Primary qHTS for delayed death inhibitors of the malarial parasite plastid, 48 hour incubation; P. falciparum luciferase growth in erythrocytes, 48 h; Potency, µM (series often up to 28.7 µM), actives largely listed as inhibitors; 5.9% of 310,000 active
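Growth was read as firefly luciferase luminescence after a 48 h, 37 C, 5% CO2 exposure of compounds to reporter-bearing P. falciparum cultures (0.1% parasitemia, 2% hematocrit final) in Albumax-supplemented RPMI 1640.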
A number is an active result; - = inactive; ? = inconclusive; . = no result given; + = active, no number. This is a sample that favours compounds with a hit; in the whole collection about 19% have one here. Unless noted, the call rests on the fitted dose curve; in most records, active means well fitted inhibition curve with a large enough effect; inconclusive means small, poorly fitted or top-dose-only effect, or another doubt; inactive means no such curve, though single readings can be large or run the other way.

SMILES	Marburg entry inh	Pf growth 96h	CHX counter	Lassa entry inh	Shiga inhibitor	Pf growth 48h
COc1ccc2[nH]c3c(=O)n(N)c(C)nc3c2c1	-	-	-	-	-	-
CCOC(=O)N/N=C\c1cccc(OC)c1OC/C=C/c1ccccc1	?	?	-	?	34	?
CCCC(=O)N1CCCC(c2nc(-c3cccs3)no2)C1 (stereo not given)	-	.	20.6	-	86.1	-
Cc1cc(=O)[nH]c(N/N=C/c2sccc2C)n1	-	?	47	-	81	-
COC(=O)C1=CN(Cc2cccs2)C=C(C(=O)OC)C1c1cccc(Cl)c1	-	?	-	?	-	9.3µM
COc1cc(NC(=O)CN2C(=O)NC(C)(CC(C)C)C2=O)cc(OC)c1 (stereo not given)	-	-	-	?	-	?
CCc1ccc(CN(Cc2ccco2)C(=O)c2cc(-c3ccc(C)c(F)c3)on2)cc1	?	.	.	-	.	.
OCC1CCCCN1C(=S)NCc1ccco1 (stereo not given)	.	?	-	.	-	-
Cc1cccc(-c2cc(C(=O)NCCCn3ccnc3)c3ccccc3n2)c1	.	?	-	.	-	?
Cc1ccc(S(=O)(=O)N[C@H](C(=O)OCC(=O)NC(=O)C2CCCCC2)C(C)C)cc1	-	.	.	-	.	.
Cc1ccc(C2CC(c3cccs3)=NN2S(=O)(=O)c2ccc(C)cc2)cc1 (stereo not given)	-	2.9µM	-	-	-	?
COc1cc(OC)cc(C(=O)Oc2ccc(/C=N/Nc3nc4ccccc4s3)cc2OC)c1	?	-	48	?	124	-
CN(C)c1ccc(/C=N/N=C(N)N)cc1[N+](=O)[O-]	?	-	-	-	-	2.08µM
COc1ccc(C)cc1NS(=O)(=O)c1ccc2c(c1)n(C)c(=O)n2C	?	5.86µM	-	-	-	-
Cc1nc2ccccc2nc(C)c1=NOCC(=O)N(c1ccccc1)C(C)C	?	?	61	?	116	-
NNC(=O)CCc1c[nH]c2ccccc12	-	-	-	-	-	-
COc1ccc(S(=O)(=O)N2CCOCC2)c2ccccc12	.	-	-	.	-	-
NS(=O)(=O)c1cc2c(cc1Cl)N[C@H](Cc1ccccc1)NS2(=O)=O	.	-	.	.	.	-
O=C(c1ccco1)N(Cc1cccnc1)c1nc2c(F)cc(F)cc2s1	.	.	.	-	.	.
c1ccc2c(-n3cnnn3)cccc2c1	-	?	-	-	-	-
COc1ccc(Cl)cc1C(=O)Nc1ccc(-c2nnc3n2CCCCC3)cc1	.	.	.	-	.	.
CC(=O)Nc1cccc(C(=O)OCCCOc2ccc(F)cc2)c1	-	-	32.1	-	57.8	-
CC(=O)Nc1ccc(CN2CCN(C3CCCC3)C(CCO)C2)cc1 (stereo not given)	-	8.3µM	-	-	-	-
Cc1ncc([N+](=O)[O-])n1CCOC(=O)NC(NCc1ccccc1Cl)C(Cl)(Cl)Cl (stereo not given)	?	?	-	?	-	?
Cc1ccc(NC(=O)C(C)C(=O)Nc2ccc(C)cc2)cc1	-	?	-	-	-	-
SMILES	Marburg entry inh	Pf growth 96h	CHX counter	Lassa entry inh	Shiga inhibitor	Pf growth 48h
COC(=O)C1=CN(c2cc(C)cc(C)c2)C=C(C(=O)OC)C1c1cccc(F)c1	-	?	-	?	-	12µM
Cc1ccc2nc(/N=C(\N)NC(=O)NC3CCCCC3)nc(C)c2c1	5.6µM	?	-	?	-	?
Cc1cccc(NC(=O)c2cc3ccccc3o2)c1	?	-	50	?	95	-
CN(C)CCCNc1oc(/C=C/c2ccccc2)nc1C#N	?	-	42	-	65	-
COc1ccc(NC(=O)C2CCCO2)cc1 (stereo not given)	?	-	16	-	-	-
c1ccc(CCSc2nccn2-c2ccccc2)cc1	?	-	52	-	120	-
O=C(NC1(c2ccccc2)CC1)C1CCC(=O)N(Cc2ccc(Cl)cc2)C1 (stereo not given)	.	-	-	.	-	-
O=c1c2ccccc2nnn1CSc1nc2ccccc2c(=O)n1Cc1ccco1	?	-	-	-	-	-
O=C(COc1ccccc1Cl)N1CCCC1	?	.	-	-	-	-
c1ccc(CSc2nnc3ccc(-c4ccncc4)nn23)nc1	.	-	-	.	-	?
Brc1ccc2[nH]c3nc(SCCN4CCOCC4)nnc3c2c1	?	-	-	0.501µM	-	-
COc1ccc(C(O)(CCC(C)C)C(CN2CCOCC2)c2ccccc2)cc1 (stereo not given)	.	-	-	.	-	1.7µM
COc1ccc2nc(-c3ccccc3)cc(OC)c2c1	?	-	58	?	65	-
COc1ccc(-n2nc3c(N4CCC(C(=O)NCc5ccccc5C)CC4)nnc(C)c3c2C)cc1	?	?	-	?	-	?
CCC1CCCCN1c1cc(C)nc2cc(-c3cccc(C)c3)nn12 (stereo not given)	?	.	-	?	-	?
Cc1c(C(=O)N2CCC3(CC2)OCCO3)sc2ncnc(N3CCN(c4ccccn4)CC3)c12	?	12µM	-	?	-	?
O=C(O)C(Cc1ccccc1)N1C(=O)/C(=C/C=C/c2ccco2)SC1=S (stereo not given)	-	-	-	-	-	-
CCOC(=O)c1nnn(-c2ccc([N+](=O)[O-])cc2[N+](=O)[O-])c1C	.	-	-	.	-	12µM
CN1CCN(CC(=O)Nc2c(C#N)cnn2-c2ccccc2)CC1	-	-	-	-	-	-
CN(C)C(=S)NC(=O)c1cccc(Cl)c1	-	-	-	-	-	-
Cc1nnc(N2C(=O)C(=O)/C(=C(/O)c3ccc4c(c3)CC(C)O4)C2c2ccccc2F)s1 (stereo not given)	-	-	13.9	-	-	-
O=C(Nc1ccc(OC(=O)c2cccs2)cc1)c1ccco1	?	?	44.6	?	53.5	-
Cc1ccccc1NC(=O)c1cnc(Nc2nc3ccccc3s2)nc1C	.	-	-	.	-	-
CC(=O)CCS(=O)(=O)c1ccc(NC(C)=O)cc1	-	-	-	-	-	.
CC(=O)c1sc(NC(=O)C2COc3ccccc3O2)nc1C (stereo not given)	.	-	21	.	-	-
SMILES	Marburg entry inh	Pf growth 96h	CHX counter	Lassa entry inh	Shiga inhibitor	Pf growth 48h
c1csc(CNc2nc3ccccc3n2CCN2CCOCC2)c1	-	.	-	-	-	.
O=C(Nc1ccc2c(c1)OCO2)c1ccc(Br)o1	-	-	47.8	-	69.1	.
Cc1cc(C)c2sc(NNC(=O)C3COc4ccccc4O3)nc2c1 (stereo not given)	-	-	-	-	-	-
Cc1ccccc1-c1nnc(CN2CCC(C)CC2)o1	?	-	27	-	71	.
O=C(c1cc2nc(-c3ccccc3)cc(C(F)(F)F)n2n1)N1CCOCC1	-	.	-	?	-	-
COc1ccc(CN(CC(=O)NC2CCCC2)C(=O)c2ccc(-c3ccccc3)[nH]2)cc1	?	-	-	.	-	?
CN1c2ccccc2C(C)(C)C12C=Cc1cc(O)ccc1O2 (stereo not given)	?	?	21	15µM	-	?
Cc1oc(-c2ccccc2)cc1C(=O)Nc1cccc2ccccc12	-	-	16	?	-	-
Fc1cccc(Cl)c1CSc1nnc2ccccn12	?	-	42	-	91	-
CNC(=O)COC(=O)c1ccc(-c2nc3ccccc3s2)s1	?	-	29	?	53	.
